Rab9 promoter act: activates the Rab9 promoter. Huh7 Rab9 promoter-luciferase reporter, luminescence, 24 h. Potency, µM (doses to about 9.22 µM), most hits filed as activators. 320,000 compounds, 2.8% hits. AID 485297; also: nearly all actives have a fitted effect of over 60% in size
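Using Huh7 cells stably transfected with Rab9 promoter–luciferase, compounds were incubated 24 h at 37 °C, 5% CO2; luciferase luminescence was read 10 min after reagent addition.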
NPC1 promoter act: activates the NPC1 promoter | Huh7 NPC1 promoter luciferase reporter, 24 h | Potency, µM (doses to about 9.22 µM), hits mostly activators | 320,000 compounds, 2.4% hits | AID 485313; also: nearly all actives have a fitted effect of over 60% in size
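Stable NPC1-promoter luciferase Huh7 line; cpd (DMSO) 24 h, 37 °C, 5% CO2; Amplite luciferase reagent 10 min RT; luminescence readout. qHTS format.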
FLuc modulator: counter-screen for miR-21 project: firefly luciferase inhibitors or activators; P08659; purified FLuc, Km substrates, luminescence inhibition; Potency, µM (titrated, usually from 57.5 µM), most hits filed as inhibitors; 360,000 compounds, 6.9% hits; AID 588342; also: nearly all actives have a fitted effect of over 55% in size
Target sequence (P08659 whole entry, looked up): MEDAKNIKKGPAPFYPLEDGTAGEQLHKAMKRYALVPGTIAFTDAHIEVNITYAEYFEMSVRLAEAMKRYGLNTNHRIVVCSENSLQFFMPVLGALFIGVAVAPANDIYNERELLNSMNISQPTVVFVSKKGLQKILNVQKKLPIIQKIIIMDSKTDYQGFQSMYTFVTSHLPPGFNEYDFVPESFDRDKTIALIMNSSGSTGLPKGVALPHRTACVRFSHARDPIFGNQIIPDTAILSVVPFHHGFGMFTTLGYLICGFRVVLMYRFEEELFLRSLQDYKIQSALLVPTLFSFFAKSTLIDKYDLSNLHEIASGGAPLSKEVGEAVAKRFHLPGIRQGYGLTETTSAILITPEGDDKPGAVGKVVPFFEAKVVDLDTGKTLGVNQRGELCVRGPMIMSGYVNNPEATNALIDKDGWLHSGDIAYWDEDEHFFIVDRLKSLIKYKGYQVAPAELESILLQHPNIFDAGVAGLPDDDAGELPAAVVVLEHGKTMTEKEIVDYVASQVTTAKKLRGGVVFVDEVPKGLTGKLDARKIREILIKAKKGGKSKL
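Purified P. pyralis luciferase, 10 nM final, with Km-level 10 uM D-luciferin and 10 uM ATP in 50 mM Tris acetate pH 7.5, 10 mM Mg acetate, 0.01% Tween-20, 0.05% BSA; 6-point qHTS titration about 60 µM downward; luminescence read.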
SMN2 splice up: increases expression of the SMN2 splice variant | HEK293 SMN2-luciferase splicing reporter, luminescence, 30-36 h | Potency, µM (titrated, usually from 46.1 µM), most hits filed as activators | 210,000 compounds, 2.8% hits | AID 1458; also: nearly all actives have a fitted effect of over 55% in size
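HEK293 cells carry an SMN2 […]–luciferase reporter in which exon 7 inclusion puts luciferase in frame. Cells were plated 10-12 h before compound addition, then incubated 30-36 h at 37C. ONE-Glo luminescence was read; sodium butyrate at 4.5 mM final served as control.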
Luc counter: blocks Kinase-Glo luciferase, a counter-screen artifact; Q27757; Kinase-Glo luciferase, ATP luminescence, 8 min; Potency, µM (doses to about 38.3 µM), usual class: inhibitors; 200,000 compounds, 0.28% hits; AID 1379; also: nearly all actives have a fitted effect of over 60% in size
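Light output from Kinase-Glo luciferase with luciferin and 10 uM ATP in 50 mM imidazole pH 7.2, KCl, MgCl2, Tween 20, BSA; compound pin-delivered, 8-min ambient incubation, then luminescence read.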
ELG1 genotoxic: inducers of genotoxicity in HEK293T ELG1-luciferase cells. HEK293T ELG1-luciferase reporter, luminescence, 16 h. Potency, µM (top dose mostly 46 µM), actives largely listed as activators. 330,000 compounds, 1.3% hits. AID 504466; also: nearly all actives have a fitted effect of over 60% in size
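HEK293T cells expressing luciferase-tagged ELG1 were treated with compound or DMSO for 16 hr at 37°C. Luciferase activity was then read after 30 min with ONE-Glo at room temperature; rising signal flags genetic stress.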
Hits are given with their value; i = inactive; ? = inconclusive; nt = not tested or not shown; [ ] = dose if it differs, or a comment. Sampled rows, rich in hits. Any-hit rate of the full collection: about 7.4%. Calls follow the shape of the dose curve; as a rule, active = well fitted curve in the direction sought with a large enough effect; inconclusive = small, poorly fitted or top-dose-only effect, or another doubt; inactive = no such curve, though single readings can be large; an effect the other way counts as inactive or inconclusive.

SMILES	Rab9 promoter act	NPC1 promoter act	FLuc modulator	SMN2 splice up	Luc counter	ELG1 genotoxic
CCN(C[C@H]1N[C@@](C)(C(=O)OC)[C@H]2C(=O)N(C)C(=O)[C@@H]12)C(=O)c1ccc(C(C)(C)C)cc1	nt	nt	nt	nt	nt	i
Cn1cccc1C(=O)OCC(=O)Nc1sccc1C#N	nt	nt	nt	nt	nt	20.6µM
CN(C)c1ccc(-c2noc(-c3ccccc3O)n2)cc1	?	0.71µM	0.27µM	i	?	?
COc1cccc(-c2nc(CCl)cs2)c1	i	i	26.9µM	i	i	i
CC(=O)c1ccc(NC(=O)c2nc(-c3ccc(Cl)cc3)n3c2CCCCC3)cc1	nt	nt	i	nt	nt	nt
CCc1ccc(C(=O)NNC(=S)Nc2ccc(S(N)(=O)=O)cc2)s1	i	i	17µM	nt	nt	i
CC(C)Cn1nc(NC(=O)c2cccc(Cl)c2)c2cc3ccccc3nc21	nt	nt	i	i	nt	nt
O=C(CCc1nnc(-c2ccc3c(c2)OCO3)o1)N1CCC(c2ccc(F)cc2)C1 (stereo not drawn)	?	i	19µM	nt	i	?
COc1cc(/C=N/NC(=S)Nc2cccc(C(=O)O)c2)cc(OC)c1OC	i	i	23.9µM	?	i	i
O=C(CN1C(=O)COc2ccc(S(=O)(=O)N3CCOCC3)cc21)N1CCN(c2ccccc2)CC1	nt	nt	i	nt	nt	nt
COCC(C)n1c(C)cc(C(=O)CSc2nnc(Nc3ccccc3F)s2)c1C (stereo not drawn)	i	i	16.9µM	i	i	i
COC(=O)c1sc(NC(=O)c2c(C)noc2C)nc1C	i	i	24µM	nt	nt	?
CCOC(=O)c1cnc2c(N=Nc3cccc(Cl)c3)c(N)nn2c1N	i	i	?	i	i	i
Cc1ccc(NC(=O)c2cc(C)n(-c3ccccc3)c2C)cc1	?	i	0.054µM	i	i	0.23µM
O=C(Cc1noc2ccccc12)Nc1ccccn1	?	?	?	10µM	i	i
O=[N+]([O-])c1nn(-c2ccc3c(c2)OCCO3)n(O)c1=NC1CCCCCC1	?	i	16.9µM	i	i	?
COc1ccc(-c2cc(C(=O)OCC(=O)NC3CC3)c3ccccc3n2)cc1	i	i	3.79µM	nt	nt	i
O=C(Nc1ccccc1O)c1ccc(NS(=O)(=O)c2cccc3cccnc23)cc1	?	i	?	nt	nt	16µM
CCCCCCC(=O)Nc1ccc(Br)cn1	?	i	?	nt	nt	i
COc1ccc(C(=O)Cc2ccc(F)cc2)c(OC)c1	?	?	16.9µM	?	i	?
Cc1cc(NS(=O)(=O)c2ccc(NS(=O)(=O)c3ccc(Br)cc3)cc2)no1	i	i	i	nt	nt	i
COc1cccc2cc(C(N)=O)/c(=N/NC(=O)COc3ccc(Cl)cc3)oc12	i	i	i	i	i	?
COc1cccc(C=O)c1OCCCOc1cccc2cccnc12	4.47µM	?	?	nt	nt	18.3µM
COc1ccc(-c2nc3sc(CCNC(=O)C(=O)Nc4ccccc4C#N)c(C)n3n2)cc1	nt	nt	i	nt	nt	nt
COc1ccc(-c2nc3ccccn3c2C=O)cc1	3.2µM	4µM	11µM	?	i	?
SMILES	Rab9 promoter act	NPC1 promoter act	FLuc modulator	SMN2 splice up	Luc counter	ELG1 genotoxic
Cc1ccc2[nH]c3c(N4CCOCC4)ncnc3c2c1	i	i	16.9µM	i	i	i
COc1ccc(OC)c(S(=O)(=O)NC(N)=NCCc2ccccc2OC)c1	i	i	i	i	i	i
O=c1oc2ccccc2c(O)c1C=Nc1cccnc1	i	i	9.5µM	i	i	i
Cc1ccc(NC(=O)CCn2cnc3cc(C)c(C)cc32)cc1	i	i	i	i	i	i
CCS(=O)(=O)N1CCC(c2nc(-c3ccc(C)cc3)no2)CC1	?	?	15µM	i	i	i
O=[N+]([O-])c1nn(-c2ccc3c(c2)OCCO3)n(O)c1=NCCCO	2µM	?	i	i	i	i
OCC1O[C@H]([S-])[C@H](O)[C@@H](O)[C@@H]1O.[Au+] (stereo partly drawn)	i	i	nt	nt	nt	nt
CCn1ccc(C(=O)Nc2ccc(Cl)cn2)n1	4µM	3.2µM	19µM	?	i	?
COc1ccc(Nc2ccc(OC)cc2)cc1	?	?	19µM	nt	nt	nt
Cc1nc(C)c(-c2csc(Nc3ccc(N)cc3)n2)s1	i	?	11µM	nt	nt	i
CCC(C)(C)NC(=O)C(c1ccc(OC)cc1)N(Cc1cccs1)C(=O)CCC(=O)Nc1cc(C)on1 (stereo not drawn)	0.63µM	i	i	i	i	i
COc1ccc(/C=N/NC(=O)c2cccc(COCC(F)(F)C(F)F)c2)cc1	i	i	5.4µM	i	i	i
Clc1c2c(nc3ccccc13)CCC2	i	i	?	nt	nt	i
N/C(=N\OC(=O)c1ccc(F)cc1)c1cccc([N+](=O)[O-])c1	?	?	0.24µM	nt	nt	?
O=C(NC12CC3CC(CC(C3)C1)C2)c1cc(F)c(F)c(F)c1F	i	i	i	nt	nt	i
NC(=O)C1CCN(c2nc(-c3ccccc3Cl)cs2)CC1	nt	nt	i	nt	nt	nt
COc1ccc(CNS(=O)(=O)c2cc3c(cc2Cl)N(C(C)=O)CCO3)cc1	nt	nt	i	nt	nt	nt
COc1cc(/C=C2/C(=O)N(c3cccc(Br)c3)N=C2C)cc(OC)c1O	i	i	17µM	nt	nt	i
COc1ccc(CCN2CC(C(=O)NCCc3ccccn3)CCC2=O)cc1 (stereo not drawn)	i	i	i	nt	nt	i
CCNS(=O)(=O)c1ccc2nc(NC(=O)c3cccnc3)sc2c1	?	i	21.3µM	i	i	i
O=C(Cc1ccccc1[N+](=O)[O-])NCc1ccc2c(c1)OCO2	1.78µM	?	?	i	i	?
COc1ccc(CCNC(=S)NCc2cccs2)cc1OC	i	i	i	i	i	i
COc1ccccc1NC(=O)COC(=O)c1ccc(S(=O)(=O)NCc2ccco2)cc1	i	i	12µM	i	i	i
CN(C)c1oc(-c2cccs2)nc1C#N	i	i	i	i	i	i
Cc1oc(-c2ccccc2F)nc1CSc1nnc(C)n2c1cc1occc12	nt	nt	i	nt	nt	nt
Cc1ccc(SCc2nc(-c3cccnc3)no2)cc1	i	i	i[2.3 µM]	i	i	i
O=C(CCOc1ccccc1)Nc1ccccc1[N+](=O)[O-]	i	i	i	i	i	i
O=C(CCN1C(=O)/C(=C/c2cccs2)SC1=S)N1CCCCC1	i	i	15.1µM	nt	nt	i

Screening results: PubChem, National Center for Advancing Translational Sciences (NCATS)
